# Assay outcomes deposited in PubChem BioAssay by National Center for Advancing Translational Sciences (NCATS).
# KB-V1 cytotox – KB-V1 MDR subline cytotoxicity. Potency, µM (top dose mostly 46.1 µM), usual class: cytotoxic. 3.4% of 400,000 active. KB-V1 MDR cells viability, CellTiter-Glo, 72 h. AID 1347076; note: nearly all actives have a fitted effect of over 60% in size
#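 KB-V1 MDR subline cells in DMEM (phenol-red free, 10% FBS) exposed to compounds in qHTS concentration series for 72 h at 37 degrees C. Viability read by CellTiter-Glo luminescence; concentration-effect curves fitted after normalization and correction.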
# DT40 TDP1 no CPT – qHTS for Inhibitors of human tyrosyl-DNA phosphodiesterase 1 (TDP1): qHTS in cells in absence of CPT; DT40 Tdp1-/- hTDP1 cells, no CPT, ATP luminescence, 48 h; Potency, µM (titrated, usually from 46.2 µM), without a hit: at the top dose activity change, negative = growth inhibition, usual class: inhibitors; 15% of 420,000 active; AID 686978, 2013; note: nearly all actives have a fitted effect of over 55% in size
#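 Stably hTDP1-transfected Tdp1-null chicken DT40 cells were treated with library compounds minus camptothecin and grown for at least 48 hr at 37 °C, after which cellular ATP was quantified by luminescence.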
# TDP1 cell CPT – growth inhibition of DT40 Tdp1-/-;hTDP1 cells with camptothecin (screen for TDP1 inhibitors). chicken DT40 Tdp1-/-;hTDP1 cells + 20 nM CPT, ATP luminescence, 48 h. Potency, µM (top dose mostly 46.2 µM), for the others: at the highest dose activity change, negative = growth inhibition, hits mostly inhibitors. 12% of 420,000 active. AID 686979; note: nearly all actives have a fitted effect of over 55% in size
#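 Chicken DT40 Tdp1-/- cells stably complemented with human TDP1 were seeded at 400 cells/well in medium containing 20 nM camptothecin, exposed to pin-transferred compounds, and grown at 37 °C for at least 48 hr. Viability was read as ATP luminescence.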
# HT1080 IDH1KD tx – HT-1080 IDH1 knockdown cell toxicity (counter line); HT-1080 IDH1 knockdown viability, ATP luminescence, 48 h; Potency, µM (top dose mostly 46.1 µM), for the others: top-dose activity, negative = toxicity, actives largely listed as cytotoxic; 2% of 360,000 active;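 note: 0% = DMSO wells and -100% = cell-free medium wells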
#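 Knockdown cells (IDH1KD HT-1080) received compounds 2 h after plating at 750 cells/well and were kept 48 h at 37 °C in 5% FBS RPMI. A CellTiter-Glo luminescence read gave % activity for curve fitting.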
# KB-3-1 cytotox – KB-3-1 parental cell cytotoxicity; KB-3-1 viability, CellTiter-Glo ATP luminescence, 72 h; Potency, µM (doses to about 46.1 µM), actives largely listed as cytotoxic; 1.4% of 400,000 active; AID 1347075; note: nearly all actives have a fitted effect of over 60% in size
#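 Cytotoxicity measured as CellTiter-Glo luminescence after 72 h at 37 C. Compound titrations were pinned onto drug-naive KB-3-1 parental adenocarcinoma cells grown in DMEM with 10% FBS, and normalized data fitted to concentration-response curves.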
# HT1080-NT tox – kills 2HG-producing HT-1080-NT fibrosarcoma cells; HT-1080-NT fibrosarcoma viability, CellTiter-Glo ATP luminescence, 48 h; Potency, µM (titrated, usually from 46.1 µM), inactives show at the top dose activity, negative = less viability, usual class: cytotoxic; 1.6% of 360,000 active;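 note: NT is the 2HG producing partner of a matched IDH1 knockdown line; 0% = DMSO-treated cells and -100% = media-only wells without cells; nearly all actives have a fitted effect of over 55% in size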
#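 Fibrosarcoma NT cells, 750 per well in 5% FBS RPMI, were exposed to compound for 48 hours. Viability: CellTiter-Glo luminescence.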
# Starred values were filed as active, the others as inactive; i = inactive; ? = inconclusive; · = no result shown. Most compounds without a hit are left out; they make up all but 19% or so of the library. Calls come from the whole dose curve; as a rule, active = well fitted curve in the direction sought with a large enough effect; inconclusive = small, poorly fitted or top-dose-only effect, or another doubt; inactive = no such curve, though single readings can be large; an effect the other way counts as inactive or inconclusive. Unless noted, % is set by controls: 0 for no effect and ±100 for the full control effect; potency is the fitted concentration of half-maximal effect.
SMILES,KB-V1 cytotox,DT40 TDP1 no CPT,TDP1 cell CPT,HT1080 IDH1KD tx,KB-3-1 cytotox,HT1080-NT tox
COc1ccc(CNCCc2ccc(Cl)cc2)cc1OCc1ccccc1,i,4.6µM*,6.5µM*,?,?,?
Nc1cccc[n+]1C(c1ccnc2ccccc12)[n+]1ccccc1N,i,1µM*,1.1µM*,·,i,·
Cc1ccc(-n2c(-c3ccco3)nc3c(cnn3-c3ccccc3Cl)c2=O)cc1,i,-21%,-4%,·,i,·
COc1cc2c(cc1OC)CN(C(=O)COc1ccccc1[N+](=O)[O-])CC2,?,?,-25%,-17%,i,-1%
CC(C)(C)n1ncc2c(=O)n(Cc3ccc(Cl)c(Cl)c3)cnc21,i,10%,6%,10%,i,13%
CCCNC(=O)CN1CCN(c2cc3ccccc3c(Cl)n2)CC1,?,16µM*,?,-21%,i,-17%
COc1cccc(NC(=O)CCSc2nnc3scc(-c4ccccc4)n23)c1,?,-10%,0%,-2%,i,-1%
CCOc1cc(N2CCOCC2)c(OCC)cc1NC(=O)CC12CC3CC(CC(C3)C1)C2,i,18µM*,13µM*,-27%,i,-24%
COc1cc(NS(=O)(=O)c2ccc(N/C=C\C(=O)c3ccc(C)cc3)cc2)nc(OC)n1,i,21µM*,12µM*,-5%,i,-2%
CCc1ccc(OCCn2ccnc2)cc1,i,-3%,5%,12%,i,23%
N#Cc1ccc(-n2nnc3ccccc3c2=O)c([N+](=O)[O-])c1,i,-18%,-26%,-4%,i,9%
Cc1cc(C)c(NC(=O)c2cc(S(=O)(=O)NCCC3=CCCCC3)ccc2F)c(C)c1,i,?,?,·,i,·
COCCCNc1ncnc2c1cnn2-c1ccc(C)cc1C,i,-10%,-17%,-10%,i,?
O=C(CSc1nc2ccc(Nc3nc(N4CCOCC4)nc(N4CCOCC4)n3)cc2s1)Nc1ccccc1Cl,?,?,21µM*,-28%,?,?
O=C(NCc1ccccc1)c1cc(C2CCCCN2C(=O)CCCc2ccccc2)on1 (configuration not stated),i,?,-24%,20%,i,-6%
CCC1CCCCN1C(=O)CSc1nc2c([nH]c3ccccc32)c(=O)n1C (configuration not stated),23µM*,21µM*,18µM*,3%,i,9%
COc1ccc(CNC(=O)[C@H](C)NC(=O)C2CCN(C(=O)[C@@H](N)CCSC)CC2)cc1,i,11%,12%,5%,i,5%
COc1ccc(-c2cn3c(n2)sc2cc(C(=O)NC4CCCc5ccccc54)ccc23)cc1 (configuration not stated),·,5.8µM*,8.2µM*,·,·,·
O=C(CSc1nc2nc(-c3cccs3)cc(C(F)(F)F)c2c(=O)[nH]1)Nc1ccc(F)c(F)c1,?,4.1µM*,6.5µM*,?,15µM*,?
CCOc1cccc(/C=N/NC(=O)c2cc(-c3cccn3C)n[nH]2)c1O,?,9.2µM*,5.8µM*,?,?,-23%
